Experimental data as given in PubChem BioAssay (NCI).
The panel holds about 79,000 compounds, 15% with a hit somewhere; the sample as a whole holds those more often. Activity calls are given as the source filed them. Rule as the data show it: active = growth inhibition above about 70%; inactive = the rest.

Experiment: NCI Yeast Anticancer Drug Screen. Data for the mec2-1 strain (AID 157)
Conditions: S. cerevisiae mec2-1 strain, at 50.0 µM, hits give high values
Protocol: Growth inhibition of yeast strains with defined genetic alterations is measured as a screen for potential anti-cancer activity. Selected strains with alterations in DNA damage repair or cell cycle control were exposed to compounds and growth inhibition was measured relative to vehicle treated controls. The strain used in this assay is mec2-1

Structure (SMILES)	growth inhibition
CC(=O)OC1CC2(c3ccccc3)C(=O)c3ccccc3N2O1 (stereo not given)	-16.6% (inactive)
CC(C(=O)n1c2ccccc2c2ccccc21)N(c1ccccc1)c1ccccc1 (stereo not given)	-15.1% (inactive)
CC/C(=N/O)C(C)C(=O)CCC(=O)Nc1ccc(Cl)cc1 (stereo not given)	-7% (inactive)
C/C=C(/C)C(=O)OC1CC(C)=CC(OC(=O)/C(C)=C\C)[C@]2(C)C1[C@](O)(C(C)C)C[C@H]2OC(C)=O (stereo not given in full)	20.6% (inactive)
CC(=O)Nc1ccc(S(=O)(=O)/C(=C\c2ccc(Cl)o2)c2ccc([N+](=O)[O-])o2)cc1	56.8% (inactive)
CN(C)c1ccc(C2(c3ccc(N(C)C)cc3)NNC(=O)c3cc(N(C)C)ccc32)cc1	5% (inactive)
O=Nc1ccc(Cl)cc1	28.9% (inactive)
CC1(C)CCc2cc3c(O)c(-c4ccccc4)c(=O)oc3cc2O1	2.15% (inactive)
O=C(/C=N\O)c1ccncc1	-16.9% (inactive)
CC(NNC(=S)N1CCC(c2ccccc2)CC1)c1ccc2ccccc2n1 (stereo not given)	9.25% (inactive)
Cc1c(Cl)cccc1NC(=O)C(=O)C(C(=O)c1ccccc1-c1ccccc1)C1OC(=O)c2ccccc21 (stereo not given)	-44.5% (inactive)
CCCCCCCN1C=CCC(S(=O)(=O)N2CCOCC2)=C1	-7.75% (inactive)
CCOC(=O)Nc1cccc(Cl)c1	-2.45% (inactive)
CC(=O)CC(=O)Nc1cccc(NC(=O)CC(C)=O)c1	8.45% (inactive)
O=C(C[n+]1ccccc1)c1cc2c(c3ccccc13)CCCC2	-3.2% (inactive)
O=c1[nH]c2ccccc2c(=O)n1CCCN1CCN(c2cccc(Cl)c2)CC1	12.4% (inactive)
CCOC(=O)C[N+]1(C)CCC(O)CC1 (stereo not given)	26.1% (inactive)
CCCCSC1=NCCN1	9.15% (inactive)
CN=S(=O)(OC/C=C/COS(=O)(=NC)c1ccc(C)cc1)c1ccc(C)cc1 (stereo not given)	-21.9% (inactive)
Nc1nc(SCc2ccccc2Cl)cc(C(=O)O)n1	34.7% (inactive)

Structure (SMILES)	growth inhibition
CCOC(=O)c1cnc2cc3c(cc2c1Nc1cccc(C)c1)OCO3	-5% (inactive)
NCCN=C(N)C(N)=NCCN	5.3% (inactive)
Cc1cccc(NCc2ccncc2)n1	9.2% (inactive)
N#CC[N+]1(Cc2ccccn2)CCCC1	-2.05% (inactive)
Cc1cc(Br)cc(C)c1NC(=O)C(=O)CC(=O)c1sc(-n2nc(-c3ccccc3)cc2-c2ccccc2)nc1C	1.75% (inactive)
CC(=O)N1C(=O)C(C)(C2=CC(=O)c3ccccc3C2=O)c2ccc(Br)cc21 (stereo not given)	77% (active)
CC1(C(=O)O)CCCC1C(CCC(=O)O)C(=O)O (stereo not given)	15.1% (inactive)
C=C(Cl)C(Cl)(CBr)CCC(Br)C(C)(C)Cl (stereo not given)	41% (inactive)
CCCCCCC1(C=O)NC(=O)NC1=O (stereo not given)	-12% (inactive)
C/C(=N\NC(=O)C(N)=O)c1c(O)cc(C)oc1=O	5.2% (inactive)
CCCOc1ccc(C(=O)O)cc1	7.85% (inactive)
Cn1nc(Br)c(=O)n(C)c1=O	-11.1% (inactive)
Cc1ccc(N=C2N=C(N3CC(C)OC(C)C3)c3ccccc32)cc1 (stereo not given)	-22.9% (inactive)
O=c1[nH]c(-c2ccc(Cl)cc2)cs1	-14.8% (inactive)
CC1S/C(=N\N=C\c2ccc(Cl)cc2)N=C1c1c(O)c2ccccc2oc1=O (stereo not given)	52% (inactive)
COc1cc2c(c(Cl)c1OC)CCN(C)CC2c1ccccc1 (stereo not given)	-15.3% (inactive)
CCn1c2ccccc2c2ccc(N=Cc3ccc4ccccc4c3)cc21	-2.3% (inactive)
Cc1csc(NNC(N)=O)n1	-8.05% (inactive)
CCCNN(CCC)C(N)=O	13.7% (inactive)
Cc1ccccc1C1(O)c2cccc3cccc(c23)C1(O)c1ccccc1C (stereo not given)	8.45% (inactive)
